Source: PubChem (National Center for Advancing Translational Sciences (NCATS))
Rango-impB inh = Rango-importin beta binding inhibition; hit rate 0.031% among 340,000; Potency, µM (titrated, usually from 92.2 µM), inactives show top-dose inhibition of complex formation; Rango CFP/YFP FRET sensor + importin beta, 45 min; calls by dose curve;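 further: 0% = DMSO wells and 100% = buffer wells lacking importin beta; nearly all actives have a fitted effect of over 15% in size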
Target sequence (Q14974 whole entry, looked up): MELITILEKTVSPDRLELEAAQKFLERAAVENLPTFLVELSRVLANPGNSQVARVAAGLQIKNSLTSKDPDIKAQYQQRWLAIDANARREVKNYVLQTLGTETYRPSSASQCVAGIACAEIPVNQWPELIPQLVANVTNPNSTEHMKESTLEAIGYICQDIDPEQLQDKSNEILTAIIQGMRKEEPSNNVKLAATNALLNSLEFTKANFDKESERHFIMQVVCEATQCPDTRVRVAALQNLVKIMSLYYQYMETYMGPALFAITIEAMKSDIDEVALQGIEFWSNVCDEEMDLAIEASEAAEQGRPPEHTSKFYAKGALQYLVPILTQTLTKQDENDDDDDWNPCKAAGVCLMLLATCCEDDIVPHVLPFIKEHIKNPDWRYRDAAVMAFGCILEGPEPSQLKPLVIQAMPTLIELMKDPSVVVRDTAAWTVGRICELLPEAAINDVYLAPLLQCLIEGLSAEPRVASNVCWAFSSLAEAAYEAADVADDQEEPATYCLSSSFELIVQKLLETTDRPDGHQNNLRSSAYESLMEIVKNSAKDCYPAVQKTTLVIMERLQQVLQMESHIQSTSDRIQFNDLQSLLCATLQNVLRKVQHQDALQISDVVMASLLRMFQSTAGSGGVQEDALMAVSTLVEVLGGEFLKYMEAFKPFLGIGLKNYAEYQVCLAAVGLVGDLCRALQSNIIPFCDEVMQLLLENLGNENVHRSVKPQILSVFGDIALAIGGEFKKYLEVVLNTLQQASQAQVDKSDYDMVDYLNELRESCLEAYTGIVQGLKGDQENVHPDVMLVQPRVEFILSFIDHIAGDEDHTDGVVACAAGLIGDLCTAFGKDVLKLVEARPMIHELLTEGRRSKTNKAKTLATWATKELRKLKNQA
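FRET biosensor (snurportin 1 IBB flanked by EYFP and cerulean), 50 nM, with compound 5 min, then 0.125 microM importin beta in PBS, 1 mM DTT, 0.02% Tween-20, 0.1% BSA. CFP/YFP ratio read after 45 min at room temperature; pre-read flags interference.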
aSyn rescue = alpha-synuclein toxicity inhibition in yeast; hit rate 0.14% among 370,000; AID 652106; Potency, µM (series often up to 46.1 µM), inactives show top-dose growth rescue (activation), actives largely listed as activators; Yeast expressing alpha-synuclein, growth rescue, BacTiter-Glo, 24 h; further: % of control where 0% means no effect; nearly all actives have a fitted effect of over 65% in size
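Readout is rescue of growth in alpha-synuclein-expressing yeast, so inhibitors of toxicity appear as activators. Growth after 24 hr at 30 deg C in galactose medium is quantified by luminescence.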
Abeta rescue = restores growth of yeast expressing A-beta42 peptide. yeast expressing A-beta42, growth rescue, OD600, 48 h; response scale: 0% DMSO, 100% iron-clioquinol control. Potency, µM (top dose mostly 46.1 µM), most hits filed as activators. hit rate 0.063% among 410,000; further: nearly all actives have a fitted effect of over 55% in size
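Yeast A-beta toxicity model in growth medium with pinned compounds, 48 h at 30 C; growth read as absorbance at 600 nm. Normalized to FeCl3/clioquinol equimolar mix (positive) and DMSO (negative).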
ASM inhibitor = inhibitors of human secretory acid sphingomyelinase | hit rate 0.006% among 340,000 | P17405 | Potency, µM (top dose mostly 57.5 µM), without a hit: top-dose activity change, negative = inhibition, actives largely listed as inhibitors | placental ASM, HMU-PC fluorogenic substrate, 60 min
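Steps: dispense placental human ASM, pin compound, wait 10 min at room temperature, add HMU-PC0 substrate at 9 uM final, incubate 60 min at 37 °C, add stop solution raising pH to 10, read fluorescence.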
TDP-43 yeast inh = inhibitors of TDP-43 toxicity in yeast | TDP-43 expressing yeast growth rescue, BacTiter-Glo, 24 h | Potency, µM (series often up to 46.1 µM), for the others: at the highest dose growth rescue (activation), actives largely listed as activators | hit rate 1.8% among 410,000 | AID 652104; further: % of control where 0% means no effect; nearly all actives have a fitted effect of over 50% in size
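Yeast cells expressing TDP-43 under galactose induction are exposed to compounds for 24 hr at 30 deg C. BacTiter-Glo luminescence measures growth, so protective compounds score as activators.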
Rango release inh = inhibition of RanGTP-driven Rango-importin beta dissociation | O95149+P62826 | Biochemical FRET Rango-importin beta, RanGTP-induced dissociation | Potency, µM (highest dose often 46.1 µM), without a hit: at the highest dose activity change, negative = inhibition | hit rate 0.071% among 340,000 | AID 540253; calls by dose curve; further: % of control where 0% means no effect; nearly all actives have a fitted effect of over 45% in size
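Rango FRET biosensor (snurportin-1 IBB flanked by N-terminal EYFP and C-terminal CFP10) at 0.1 uM, with 0.25 uM importin beta in PBS, 1mM DTT, 0.02% Tween-20, 0.1% BSA. 0.6 uM Ran, 2mM GTP and 0.2 uM RCC1 were then added for 45 min at room temperature. Inhibition read as loss of FRET rise.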
Active calls of the source: *; i = inactive; ? = inconclusive; · = not tested or not shown; [ ] = another dose, or the depositor's remark. Sampled rows, rich in hits. Any-hit rate of the full collection: about 2%. Unless noted, the call rests on the fitted dose curve; in most records, active means well fitted curve in the direction sought with a large enough effect; inconclusive means small, poorly fitted or top-dose-only effect, or another doubt; inactive means no such curve, though single readings can be large; an effect the other way counts as inactive or inconclusive. Potency means the concentration at half of the fitted maximal effect.

SMILES	Rango-impB inh	aSyn rescue	Abeta rescue	ASM inhibitor	TDP-43 yeast inh	Rango release inh
COC(=O)c1cc(C)sc1NC(=O)CCc1ccccc1	2.6%	2.7%	i	-4.4%	11.2µM*	-6.5%
CCc1ccc2oc(-c3cc(N)ccc3Cl)nc2c1	-1.1%	3.2%	i	19.9%	17.8µM*	-8.2%
Cc1ccc(S(=O)(=O)NCCNc2ccc([N+](=O)[O-])cc2C(F)(F)F)cc1	-4.8%	?	i	-13.7%	22.4µM*	19.3%
CCC(Cn1nnc2ccccc2c1=O)NC(=O)Nc1cccc(Cl)c1 (stereo not given)	·	·	i	·	1.8%	·
COC(=O)N1C(=O)[C@](c2ccccc2)(C(C)C)N1C(=O)OC	-2.4%	6.8%	i	2.9%	10µM*	-6.6%
Cc1c(Cl)cccc1Nc1nc(N)nc(CSc2ncccn2)n1	-2.3%	3.3%	i	2.8%	27.7%	-13.0%
COc1ccc(NS(=O)(=O)c2ccc3oc4ccccc4c3c2)cn1	-6.0%	22.4µM*	i	?	?	3.4%
N#CCCSc1nc(N2CCOCC2)c2c(c1C#N)CCCC2	2.7%	14.9%	i	-27.5%	17.8µM*	-10.3%
CCc1cccc(NC(=O)CN(C)S(=O)(=O)c2ccc3c(c2)CCCN3C(C)=O)c1	·	·	i	·	10.8%	·
Cc1ccc(-n2nc(C(=O)N3CCCCC3)c(=O)n(C)c2=O)cc1	·	·	i	·	23.6%[9.22 µM]	·
Cc1ccc(OCC(=O)NNC(=O)c2ccc(NC(=O)C3CC3)cc2)c(C)c1	-0.1%	-0.3%	i	-2.7%	11.4%	2.0%
COc1cccc(-c2nc(CC(=O)O)cs2)c1OC	1.1%	-3.7%	i	5.6%	13.1%	3.2%
Nc1ncnc2c1ncn2[C@H]1CC[C@@H](CO)O1	-2.2%	-6.9%	i	2.3%	12.6µM*	-3.9%
CCCCc1ccccc1NC(=S)NC1CCCC1	0.6%	-5.2%	7.08µM*	-1.8%	-9.8%	12.7%
Cc1cc(OCC(=O)N(C)Cc2ccccc2)ccc1Cl	-0.7%	3.9%	i	-1.8%	11.2µM*	-9.6%
COc1ccc(CNC(=O)C2=C(C)C(=O)OC23CCC(C)CC3)cc1 (stereo not given)	-2.6%	8.4%	i	-9.3%	15.8µM*	-16.3%
O=C(Nc1ccncc1)c1cnn2c1NC(=C1CC1)C=C2C(F)F	·	9.3%	·	·	·	·
COc1ccc(C2=CC(=O)CC(c3ccc(OC)cc3)C2)cc1 (stereo not given)	0.0%	13.8%	i	-9.2%	25.1µM*	8.0%
Cc1cc(/C=C/c2c(C)cnc3ccccc23)ccc1N(C)C	·	-35.8%	·	·	·	·
CCCOC(=O)CSc1ncnc2sc3c(c12)CCC(C)C3 (stereo not given)	·	8.7%	i	·	19.3%	·
O=C(c1cccn1-c1nnc(N2CCCCC2)s1)N1CCN(c2ccccc2)CC1	·	·	i	·	-1.6%	·
Cc1ccc(-c2cc(C(=O)N3CCN(S(=O)(=O)c4ccc(Br)s4)CC3)[nH]n2)c(C)c1	·	·	i	·	23.5%	·
O=C(O)CCc1ccc(-c2ccc(Br)cc2)o1	-1.0%	-43.8%	i	7.1%	3.16µM*	-5.2%
COC(=O)c1ccccc1NC(=O)CCc1ccccc1	-0.8%	-3.2%	i	2.4%	10µM*	0.1%
O=C1C2C3C=CC(C4CC34)C2C(=O)N1/N=C/c1ccc([N+](=O)[O-])o1 (stereo not given)	0.2%	6.1%	i	-0.8%	?	-1.6%
SMILES	Rango-impB inh	aSyn rescue	Abeta rescue	ASM inhibitor	TDP-43 yeast inh	Rango release inh
CN(C)c1ccc(C2C=C(c3ccc(Cl)cc3OC(F)F)Nc3ncnn32)cc1 (stereo not given)	?	14.9%	i	135.4%	-6.9%	?
COc1cccc(CN(C)C(=S)Nc2cccc(C)c2)c1	-1.5%	-6.2%	i	3.2%	11.2µM*	-13.0%
COc1cc(CNCc2c(C(=O)O)c(C)n(Cc3cccc(Cl)c3)c2C)cc(OC)c1OC	·	·	i	·	-24.7%	·
COc1ccccc1C(=O)NCCSCc1ccccc1Cl	1.5%	-10.4%	i	-3.6%	12.6µM*	15.5%
COc1ccc(OC)c(-c2csc(NC(=O)Cc3ccccc3OC)n2)c1	0.7%	-19.3%	i	-3.2%	10µM*	30.6%
CCOC(=O)CSC1=Nc2ccccc2C2=NC(CCC(=O)NCc3ccccc3)C(=O)N12 (stereo not given)	·	·	i	·	-7.4%	·
CC(=O)Nc1ccc(-c2ccnc3c2CC(C(=O)Nc2ccc(Cl)c(C(F)(F)F)c2)O3)cc1 (stereo not given)	·	0.5%	i	·	11.7%	·
CN(C)c1ccc(C(=O)OCC(=O)NC2CCCCCC2)cc1	-5.5%	-7.8%	i	0.7%	21.8%	-6.5%
O=C(CSc1ccc([N+](=O)[O-])cn1)Nc1nccs1	-3.0%	-4.7%	i	1.5%	0.0%	-4.8%
CCn1nccc1C(=O)Nc1cc(Cl)cc(Cl)c1	-2.0%	2.5%	i	-8.4%	20µM*	-13.1%
CCc1cc(=O)oc2cc(OC(C)=O)cc(OC(C)=O)c12	?	2.0%	i	i	-8.3%	11.6µM*
O=C(CSc1nc(=O)n(Cc2ccco2)c2c1CCC2)NCc1ccccc1Cl	·	·	i	·	23.7%	·
COc1ccc(Cl)cc1NC(=O)Cn1ccn(Cc2ccc(C)cc2)c(=O)c1=O	·	·	i	·	1.5%	·
CS(=O)(=O)c1ccc2nc(NC(=O)c3ccc(Cl)cc3)sc2c1	-0.4%	3.8%	i	-0.4%	·	0.6%
CC1CCCC(NC(=O)COC(=O)c2cccs2)C1C (stereo not given)	?	9.9%	?	0.5%	11.2µM*	-16.3%
O=S(=O)(NCCc1csc(-c2ccc(C(F)(F)F)cc2)n1)c1ccc2c(c1)OCCO2	0.7%	-1.4%	?	-3.6%	25.1µM*	-8.2%
COc1ccc(N2C(=O)CC(Sc3n[nH]c(-c4ccccc4)n3)C2=O)cc1 (stereo not given)	4.1%	-7.6%	i	-2.7%	2µM*	8.3%
CC(C)Cc1nc(N2CCN(C(=O)c3ccccc3)CC2)c(C#N)c2c1CCC2	2.4%	2.7%	i	-7.5%	25.1µM*	4.9%
CCOC(=O)c1ccccc1NC(=O)COC(=O)c1cc([N+](=O)[O-])ccc1N1CCOCC1	5.5%	4.2%	i	-18.4%	17.8µM*	10.6%
Cc1nn2c(=O)cc(COC(=O)c3cccc(NC(=O)COc4ccccc4C)c3)nc2s1	·	·	i	·	20.1%	·
CCOc1ccc(N(C)C(=O)c2oc(=O)c3ccccc3c2-c2ccccc2)cc1	·	·	i	·	9.2%	·
O=C(Nc1ccc(Br)cc1)c1ccc(F)c(S(=O)(=O)NCc2cccs2)c1	0.6%	?	?	-18.8%	20µM*	1.3%
CC1CCCCC1NC(=S)NC(=O)c1cccs1 (stereo not given)	-0.1%	-4.6%	10µM*	-10.8%	26.9%	14.2%
